# Pf apPOL inh = Pf-apPOL DNA polymerase inhibition; Recombinant Pf-apPOL, molecular beacon fluorescence, 1.5 h; inhibition, % at 10 µM; actives 0.25% (n = 210,000); AID 1794808
# mHTT-CaM PPI inh = mHTT-calmodulin interaction abrogation | inhibition, % at 15 µM | actives 3.6% (n = 190,000) | AlphaScreen His-mHTT/GST-CaM binding, luminescence | AID 1671202;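 also: 0% = both proteins with DMSO and 100% = one protein alone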
# Target sequence (P42858 whole entry, looked up, stated change not applied): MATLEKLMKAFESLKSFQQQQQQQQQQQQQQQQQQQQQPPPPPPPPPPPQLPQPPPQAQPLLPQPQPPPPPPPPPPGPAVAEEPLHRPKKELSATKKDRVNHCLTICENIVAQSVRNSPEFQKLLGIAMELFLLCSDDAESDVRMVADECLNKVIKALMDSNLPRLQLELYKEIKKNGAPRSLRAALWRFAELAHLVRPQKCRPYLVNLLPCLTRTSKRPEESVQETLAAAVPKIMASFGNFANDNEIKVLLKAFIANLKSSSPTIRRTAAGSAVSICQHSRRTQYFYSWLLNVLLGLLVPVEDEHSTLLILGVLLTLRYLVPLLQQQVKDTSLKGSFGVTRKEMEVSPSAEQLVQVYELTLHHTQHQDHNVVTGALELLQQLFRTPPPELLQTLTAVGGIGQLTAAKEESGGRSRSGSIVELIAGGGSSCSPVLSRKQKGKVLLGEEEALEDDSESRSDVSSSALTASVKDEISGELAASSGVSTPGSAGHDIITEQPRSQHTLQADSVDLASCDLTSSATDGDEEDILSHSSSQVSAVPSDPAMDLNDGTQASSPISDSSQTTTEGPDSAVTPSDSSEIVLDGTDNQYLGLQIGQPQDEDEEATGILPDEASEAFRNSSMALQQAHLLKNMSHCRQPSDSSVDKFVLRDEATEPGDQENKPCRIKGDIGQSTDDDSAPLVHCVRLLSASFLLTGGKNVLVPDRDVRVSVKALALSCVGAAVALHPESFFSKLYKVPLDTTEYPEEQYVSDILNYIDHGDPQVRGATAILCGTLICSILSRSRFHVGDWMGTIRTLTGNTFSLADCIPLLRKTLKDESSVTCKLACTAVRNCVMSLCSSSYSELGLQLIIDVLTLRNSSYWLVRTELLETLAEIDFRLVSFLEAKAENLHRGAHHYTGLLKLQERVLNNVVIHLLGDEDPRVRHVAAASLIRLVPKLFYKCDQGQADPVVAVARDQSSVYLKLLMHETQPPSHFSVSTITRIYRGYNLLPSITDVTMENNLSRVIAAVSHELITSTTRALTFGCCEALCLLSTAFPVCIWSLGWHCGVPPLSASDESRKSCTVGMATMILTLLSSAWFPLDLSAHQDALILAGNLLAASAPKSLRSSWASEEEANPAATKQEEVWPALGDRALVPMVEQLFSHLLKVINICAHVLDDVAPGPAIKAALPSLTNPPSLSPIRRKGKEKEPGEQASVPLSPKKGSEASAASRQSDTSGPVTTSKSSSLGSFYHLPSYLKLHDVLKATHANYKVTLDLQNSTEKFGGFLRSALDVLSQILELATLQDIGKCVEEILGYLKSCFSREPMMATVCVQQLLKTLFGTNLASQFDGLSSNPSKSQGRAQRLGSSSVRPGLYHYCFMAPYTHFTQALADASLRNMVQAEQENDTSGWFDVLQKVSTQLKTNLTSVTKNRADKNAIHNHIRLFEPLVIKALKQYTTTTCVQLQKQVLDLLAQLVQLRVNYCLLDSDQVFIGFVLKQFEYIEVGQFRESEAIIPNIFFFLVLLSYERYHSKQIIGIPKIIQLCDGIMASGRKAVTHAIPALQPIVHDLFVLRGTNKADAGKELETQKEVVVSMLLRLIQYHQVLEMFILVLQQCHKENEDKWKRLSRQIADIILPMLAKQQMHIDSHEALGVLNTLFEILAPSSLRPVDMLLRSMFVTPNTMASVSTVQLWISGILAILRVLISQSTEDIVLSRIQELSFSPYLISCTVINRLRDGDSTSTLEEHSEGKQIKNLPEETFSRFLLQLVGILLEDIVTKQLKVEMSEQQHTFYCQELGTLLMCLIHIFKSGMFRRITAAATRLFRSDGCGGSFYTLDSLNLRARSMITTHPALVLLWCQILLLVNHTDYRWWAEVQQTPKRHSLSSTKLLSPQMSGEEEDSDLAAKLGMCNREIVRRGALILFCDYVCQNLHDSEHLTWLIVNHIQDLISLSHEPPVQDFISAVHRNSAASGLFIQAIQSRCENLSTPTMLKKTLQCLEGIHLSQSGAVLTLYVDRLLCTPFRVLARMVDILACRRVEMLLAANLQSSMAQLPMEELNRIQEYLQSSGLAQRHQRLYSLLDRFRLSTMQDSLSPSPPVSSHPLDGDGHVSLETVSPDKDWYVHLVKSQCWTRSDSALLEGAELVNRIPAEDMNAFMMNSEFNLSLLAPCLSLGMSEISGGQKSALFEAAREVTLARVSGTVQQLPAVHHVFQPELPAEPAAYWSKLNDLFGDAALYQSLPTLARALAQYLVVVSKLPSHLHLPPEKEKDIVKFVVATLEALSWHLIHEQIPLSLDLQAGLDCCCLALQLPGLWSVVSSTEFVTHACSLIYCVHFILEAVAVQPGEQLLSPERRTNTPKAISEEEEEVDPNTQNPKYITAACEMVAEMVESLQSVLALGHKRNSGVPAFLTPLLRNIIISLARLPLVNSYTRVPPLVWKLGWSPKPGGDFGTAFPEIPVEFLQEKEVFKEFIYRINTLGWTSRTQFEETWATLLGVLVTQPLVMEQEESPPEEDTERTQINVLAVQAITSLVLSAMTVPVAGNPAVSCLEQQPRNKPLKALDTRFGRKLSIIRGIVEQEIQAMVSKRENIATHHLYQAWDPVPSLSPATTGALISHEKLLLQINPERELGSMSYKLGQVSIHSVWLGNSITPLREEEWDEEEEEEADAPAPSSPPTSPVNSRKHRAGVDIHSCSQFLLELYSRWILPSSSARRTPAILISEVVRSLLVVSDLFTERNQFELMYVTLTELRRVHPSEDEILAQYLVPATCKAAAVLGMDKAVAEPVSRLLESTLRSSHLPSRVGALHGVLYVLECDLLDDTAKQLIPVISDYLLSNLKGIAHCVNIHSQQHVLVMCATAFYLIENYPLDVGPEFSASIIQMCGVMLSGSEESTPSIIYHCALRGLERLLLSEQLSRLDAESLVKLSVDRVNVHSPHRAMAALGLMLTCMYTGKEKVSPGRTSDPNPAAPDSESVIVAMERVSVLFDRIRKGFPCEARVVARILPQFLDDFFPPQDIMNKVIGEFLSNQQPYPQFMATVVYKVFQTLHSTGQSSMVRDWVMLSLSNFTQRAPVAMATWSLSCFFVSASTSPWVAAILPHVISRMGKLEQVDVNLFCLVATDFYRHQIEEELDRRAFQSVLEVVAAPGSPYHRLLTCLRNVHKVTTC
# The depositor's hits bear a star; . = no result given. Rows were chosen to be rich in hits. Some 3.6% of all compounds tested hit in one or more screens of this group. Rule as the data show it: active = inhibition above about 50%; inactive = the rest.
SMILES,Pf apPOL inh,mHTT-CaM PPI inh
CCN(CC)C1=C(n2nnc3ccccc32)C(=O)c2ccccc2C1=O,-6,27
COc1ccccc1NC(=O)N1CCC(CNC(=O)C2(c3ccc(F)cc3)CC2)CC1,-10,-3
Cc1ccc2[nH]c3c(c2c1)CCCC3NCc1ccc(Cl)cc1 (stereo not drawn),-4,73*
COc1ccc(-c2ccc(/C=C3\SC(=N)NC3=O)o2)c([N+](=O)[O-])c1,1,59*
O=[N+]([O-])c1ccc(SC2=NCCS2)c([N+](=O)[O-])c1,-1,.
COC(=O)c1ccc(NCc2cccs2)cc1,-3,-11
Nc1c2c3c(c(Cl)ccc3[nH]c1=O)C(=O)c1ccccc1-2,0,13
O=C1C(Nc2cccc(O)c2)=C(N2CCCCC2)C(=O)c2ccccc21,-4,36
O=C(Nc1ccccc1)N1CCn2cccc2C1Cc1ccccc1 (stereo not drawn),-9,28
COc1ccccc1NC(=O)c1c(NCc2cccnc2)sc2c1CCCCC2,-19,80*
CC(=O)OC1COC(c2nc3ccccc3s2)C(OC(C)=O)C1OC(C)=O (stereo not drawn),-4,.
Cc1ccc(NC(=O)CSc2nc3c(c(=O)n2-c2ccc(Cl)cc2)SCC3)cc1,0,21
COc1ccc(C2/C=C\CN(C(=O)OCc3ccccc3)CC(=O)N2Cc2ccc(F)cc2)cc1 (stereo not drawn),-5,92*
O=C(Nc1cccc(Cl)c1)c1nn2c(C(F)(F)F)cc(-c3ccco3)nc2c1Cl,-3,-1
COCCNC(=O)c1cn2cc(-c3cccc(C(F)(F)F)c3)ccc2n1,0,9
Cc1ccc(-n2c(C)ccc2C)c([N+](=O)[O-])c1,-2,67*
CC(C)NC(=O)N1CCCC(c2cccc(C(=O)NCc3ccc(N(C)C)cc3)c2)C1 (stereo not drawn),-8,17
CC(C)c1ccc(C2Nc3ccc4ncccc4c3C3=C2C(=O)CCC3)cc1 (stereo not drawn),1,65*
CC(=O)Nc1cccc(N2CC(C(=O)NCCC3=CCCCC3)CC2=O)c1 (stereo not drawn),-3,7
[N-]=[N+]=N[C@@H](CCN1CC[C@H](NC(=O)OCc2ccccc2)CCC1=O)c1ccccc1,0,15
Cn1nc([N+](=O)[O-])nc1Sc1cccc2cccnc12,-18,66*
COc1cc(C2Nc3ccccc3NC3=C2C(=O)CC(c2ccc(C)cc2)C3)cc(Cl)c1O (stereo not drawn),13,62*
Cc1cc(C)n(-c2ccc(CNC(=O)c3ccc(Br)o3)cc2)n1,-1,17
CS(=O)(=O)N(Cc1ccccc1)c1ccc(C(=O)Nc2ccc(F)cc2)cc1,0,7
CCCCOc1ccc(C2=N/C(=C/c3ccc(OC)c(OC)c3)C(=O)O2)cc1,-1,2
SMILES,Pf apPOL inh,mHTT-CaM PPI inh
COc1ccc(C(C)NC(=O)C2CCN(c3nnc(-c4ccccc4)o3)CC2)cc1 (stereo not drawn),-5,17
Cn1c(CN2CCN(C(=O)c3ccc(Br)o3)CC2)nc2ccccc21,-4,-3
CS(=O)(=O)N1CCC(C(=O)NCCCN2CCN(c3ccccc3)CC2)CC1,-10,-13
Cc1oc2ccn(Cc3ccc(F)cc3)c(=O)c2c1C(=O)NC(C)C,-5,80*
CCCNc1cc(-n2cccn2)ncn1,-14,8
O=C(Cc1ccccc1F)N1CCC(COc2ccccc2C(=O)N2CCOCC2)CC1,-12,5
CCN1C=C(Cc2ccccc2C)C2=C(C1)C(c1ccccc1C)C(C#N)=C(N)O2 (stereo not drawn),-5,64*
Cn1c(=O)c2c(nc(NCC3CCCO3)n2Cc2c(F)cccc2Cl)n(C)c1=O (stereo not drawn),5,3
O=C(CNC1=NCCC1)c1ccc(-c2ccccc2)cc1,-1,100*
CCCCCCSc1nnc(-c2ccco2)c(-c2ccco2)n1,4,90*
CC1C/C(=C\c2cccn2C)C(=O)/C(=C/c2cccn2C)C1 (stereo not drawn),-1,99*
Cc1cccc(OCC(O)CN2CC(C)CC(C)C2)c1C (stereo not drawn),-11,-5
Oc1ccc(CNc2ccc3cn[nH]c3c2)cc1,-4,10
COC(=O)C(NC(=O)N1CCc2c(nc(-c3ccc(F)cc3)[nH]c2=O)C1)C(C)C (stereo not drawn),-4,0
COc1ccc(-c2cn3ccn(-c4cccc(OC)c4)c(=O)c3n2)cc1,-2,4
C[C@H]1[C@@H](N(Cc2cccs2)Cc2cccs2)CC[C@@]23CCCN2C(=O)CCC[C@@H]13,-6,-18
Cc1ccc(C2=NN(C(=O)CN(C)C(=O)NC(C)C)C(c3ccccc3)C2)cc1C (stereo not drawn),0,52*
COc1ccccc1C(=O)N/C(=C/c1ccc2c(c1)OCO2)C(=O)NCc1ccccc1,4,8
Cc1nnsc1C(=O)NCC1CCN(Cc2ccsc2)CC1,-5,-9
COCCn1cc2c3c(cccc31)CN(C(=O)c1ccccc1)CC2,-2,40
CS(=O)(=O)N(Cc1ccccc1Cl)c1ccc(C(=O)N2CCc3ccccc3C2)cc1,-1,98*
CCN1CCN(c2ncc3c(n2)CCN(CCc2ccccc2)C3)CC1,-7,97*
CN(C)CCCN(C(=O)C1=COCCO1)c1nc2ccc(Br)cc2s1,-16,23
COc1ccc(C(=O)N2CCc3c(nc4cc(-c5ccccc5)[nH]n4c3=O)C2)c(OC)n1,-1,56*
COc1ccc(N=C2C(=O)Nc3cc(Br)c(C)cc32)cc1,-3,66*
SMILES,Pf apPOL inh,mHTT-CaM PPI inh
COc1ccc(-c2nc3c(c(=O)[nH]2)CCN(C(=O)c2cccn2C)C3)cc1,-1,0
O=S(=O)(NCc1ccccc1)[C@@H]1C[C@H]2C=C[C@@H]1C2,2,-6
COc1ccc(Cl)cc1Nc1nc(-c2ccncc2)cs1,-3,-2
COc1cccc(CC(=O)N2CCC3(CC2)NC(=O)N(Cc2ccc(C)cc2)C3=O)c1,-2,14
O=C(CSc1nnc(-c2ccco2)c(-c2ccco2)n1)Nc1nc2ccccc2s1,-10,47
O=C(c1cccs1)N1CC(C(=O)N2CCSCC2)C2(CCCCC2)C1 (stereo not drawn),-1,0
COc1cccc(C(=O)Nc2cccc(-c3nc4ccccc4s3)c2)c1,0,-6
Cc1cc2nc(CN3CCN(c4cccc(C)c4C)CC3)c(=O)[nH]c2cc1C,-2,-5
COc1ccc(C2=N/C(=C\c3ccccc3[N+](=O)[O-])C(=O)O2)cc1OC,-3,0
COc1ccc(C2/C=C\CN(C(=O)C3CC3)[C@@H](Cc3ccccc3)C(=O)N2Cc2ccc(F)cc2)cc1 (stereo partly drawn),-1,91*
COc1ccc(Cn2c(CO)nc3ccccc32)cc1OC,-4,-1
COc1cc(CNc2ccc(C)c(C)c2)cc(OC)c1,0,69*
Nc1c(C(=O)Nc2nccs2)sc2nc3c(cc12)CCC3,-9,26
COc1cc(OC)c(OC)cc1/C=C1/N=C(c2ccc(C)c([N+](=O)[O-])c2)OC1=O,-2,-2
O=c1[nH]c(/C=C/c2cccc(Br)c2)c([N+](=O)[O-])c(=O)[nH]1,-2,16
Cc1ccc(S(=O)(=O)N=C2C=C(Nc3cccc(C)c3)C(=O)c3ccccc32)cc1,-2,82*
NC(=O)c1cc2ccccc2oc1=Nc1ccc(F)cc1,-4,-6
O=C(CSc1cn(Cc2ccccc2Cl)c2ccccc12)N1CCCCC1,-7,53*
Cc1nc(-c2ccncc2)nc2c1CCC(=O)N2CCN1CCCC1,56*,28

# Screening results (PubChem BioAssay)
